ClpP mod – qHTS Assay for Activators of ClpP. 1.9% of 340,000 active. AID 651965, 2013. ATP-dependent Clp protease proteolytic subunit (Bacillus subtilis (strain 168)), P80244. Potency, µM (top dose mostly 57.5 µM), for the others: at the top dose activity change, negative = active. purified B. subtilis ClpP, FRET peptide cleavage, 20 min; active = well fitted falling curve with a large enough effect; inconclusive = small, poorly fitted or top-dose-only effect; inactive = no such curve, though single readings can be large or run the other way; also: potency is read from the fitted curve at half-maximal effect; the source files actives as falling curves though it sought activators and does not explain the sign; nearly all actives have a fitted effect of over 65% in size
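Buffer: 100 mM Tris/HCl pH8, 100 mM KCl, 0.05% low protease BSA, 2.5% glycerol, 0.01% Tween-20. ClpP 10 microg/mL final; 20 min RT; delta FRET normalized to ADEP and DMSO controls.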
Rango release inh – qHTS Assay for Inhibitors of RanGTP induced Rango (Ran-regulated importin-beta cargo) - Importin beta complex dissociation | Biochemical FRET Rango-importin beta, RanGTP-induced dissociation | AID 540253, 2011 | Potency, µM (doses to about 46.1 µM), for the others: at the highest dose activity change, negative = inhibition | Snurportin-1 (Homo sapiens) + GTP-binding nuclear protein Ran (Homo sapiens) + Importin … | 0.071% of 340,000 active; also: potency is read from the fitted curve at half-maximal effect; % of control where 0% means no effect; nearly all actives have a fitted effect of over 45% in size
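Compounds preincubate 5 min with complex of recombinant Rango and importin beta in PBS with 1 mM DTT. Ran (0.6 uM) loaded with 2 mM GTP plus 0.2 uM RCC1 starts dissociation; FRET is recorded 45 min later.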
MBNL1 CUG block – qHTS Assay for Inhibitors of MBNL1-poly(CUG) RNA binding; AID 2675, 2010; TR-FRET MBNL1-His/biotin-(CUG)12 binding, 665/545 ratio; 0.036% of 280,000 active; Potency, µM (titrated, usually from 57.5 µM), without a hit: top-dose activity change, negative = inhibition, usual class: inhibitors; active = well fitted inhibition curve with a large enough effect in the signal ratio, with a control signal flat, not every such curve was filed as active; inconclusive = small, poorly fitted or top-dose-only effect, or effect the other way, or a change in a side signal; inactive = no such curve, though single readings can be large or run the other way; the % refers to the signal ratio; also: potency is read from the fitted curve at half-maximal effect; % is scaled to controls: 0 for no effect and ±100 for the full control effect
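MBNL1-His + Biotin-(CUG)12, cpd titration 92 nM–58 uM; Tb anti-His Ab 0.055 ng/ul, SA-XL665 5 nM (final); 60 min RT; ratiometric 665/545 nm, Ex 340 nm; normalized to buffer and full-complex controls.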
Rango complex inh – qHTS Assay for Inhibitors of Rango (Ran-regulated importin-beta cargo) - Importin beta complex formation; Rango CFP/YFP FRET sensor + importin beta, 45 min; Potency, µM (series often up to 92.2 µM), without a hit: at the highest dose inhibition of complex formation; 0.031% of 340,000 active; AID 540263, 2011;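 also: potency is read from the fitted curve at half-maximal effect; 0% = DMSO wells and 100% = buffer wells lacking importin beta; nearly all actives have a fitted effect of over 15% in size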
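Inhibition scored from the CFP 486 nm/YFP 530 nm FRET ratio 45 min after adding 0.125 microM importin beta to 50 nM Rango biosensor preincubated 5 min with compound (room temperature, PBS with DTT, Tween-20, BSA). No-importin wells as positive control.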
CBFb-RUNX1 inh – qHTS Assay for Compounds Blocking the Interaction Between CBF-beta and RUNX1 for the Treatment of Acute Myeloid Leukemia; 230,000 tested, under 10 active; Potency, µM (series often up to 59.8 µM), inactives show top-dose activity, negative = inhibition, usual class: inhibitors; Runt-related transcription factor 1 (Homo sapiens) + Core-binding factor subunit beta …; AlphaScreen CBFb-His/RUNX1-biotin binding, biochemical; active = well fitted curve in the direction sought with a large enough effect; inconclusive = small, poorly fitted or top-dose-only effect, or effect the other way, or another doubt; inactive = no such curve, though single readings can be large or run the other way; also: % of control where 0% means no effect
Target sequence (Q01196 whole entry, looked up): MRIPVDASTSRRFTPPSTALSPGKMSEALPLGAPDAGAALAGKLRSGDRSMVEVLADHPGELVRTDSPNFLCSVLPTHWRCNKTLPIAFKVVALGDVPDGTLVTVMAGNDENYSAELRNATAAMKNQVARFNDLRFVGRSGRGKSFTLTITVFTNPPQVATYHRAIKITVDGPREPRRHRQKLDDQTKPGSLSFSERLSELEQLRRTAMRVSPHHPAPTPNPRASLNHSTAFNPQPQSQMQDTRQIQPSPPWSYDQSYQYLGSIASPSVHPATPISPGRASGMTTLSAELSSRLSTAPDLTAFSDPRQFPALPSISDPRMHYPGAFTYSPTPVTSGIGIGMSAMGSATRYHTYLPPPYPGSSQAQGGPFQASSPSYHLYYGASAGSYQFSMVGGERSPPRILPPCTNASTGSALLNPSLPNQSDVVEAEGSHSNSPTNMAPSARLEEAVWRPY
Target sequence (Q13951 whole entry, looked up): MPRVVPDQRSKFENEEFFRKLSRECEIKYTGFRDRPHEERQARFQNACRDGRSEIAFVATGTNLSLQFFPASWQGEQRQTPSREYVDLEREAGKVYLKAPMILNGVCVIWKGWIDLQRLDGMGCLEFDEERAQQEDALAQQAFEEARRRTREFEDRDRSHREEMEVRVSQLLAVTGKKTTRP
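Bead-based AlphaScreen assay; binding partners His-tagged CBF-beta and biotinylated RUNX1 at 30 nM each. Compound exposure 15 min after a 20-min protein preincubation; bead step 90 min; all steps at room temperature.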
Numbers without * were called inactive; ? = inconclusive; . = not tested or not shown. The entries come from a sample that favours hits as a whole. Unless noted, calls follow the shape of the full dose curve.

SMILES	ClpP mod	Rango release inh	MBNL1 CUG block	Rango complex inh	CBFb-RUNX1 inh
CCOc1cc(S(=O)(=O)N2CCN(S(=O)(=O)CC)CC2)c(OCC)cc1-n1cnnn1	3.6%	3.3%	0.1%	?	.
CC(=O)N(C)c1ccc(NC(=S)Nc2cccc3ccccc23)cc1	31.6µM*	21.0%	2.2%	-1.4%	-17.4%
CC(C)CC(=O)Nc1ccc(-c2nc3ccccc3c(=O)o2)cc1	11.2µM*	0.9%	-12.5%	5.0%	-7.1%
Cc1nc2ccc(N)cc2c(=O)n1Cc1ccc(Cl)cc1	35.5µM*	6.6%	-8.2%	-3.1%	-1.5%
O=C(Nc1ncc2c(n1)-c1ccccc1OC2)c1ccc(F)cc1	.	13.7%	0.4%	-1.9%	7.2%
Cc1cccc(NC(=O)CN2C(=O)CSc3ccc(S(=O)(=O)N4CCCC4)cc32)c1C	0.8%	.	.	.	.
CCCC(=O)N1CC(=O)Nc2ccc(C)cc2C1c1ccccc1 (stereo unspecified)	17.8µM*	15.3%	-10.4%	-0.9%	.
CCn1cc([N+](=O)[O-])c(C(=O)Nc2ccn(Cc3ccccc3F)n2)n1	0.3%	1.1%	?	0.8%	1.9%
Fc1ccc2[nH]c3c(N4CCc5ccccc5C4)ncnc3c2c1	.	-14.4%	.	-3.1%	0.4%
Cc1sc2c(c1C)c(=O)n(-c1ccc(Cl)cc1)c(=O)n2Cc1c(F)cccc1Cl	-0.5%	.	.	.	.
COCCNc1nc(N)c([N+](=O)[O-])c(NCC2CCCO2)n1 (stereo unspecified)	25.1µM*	-15.9%	-5.5%	4.7%	0.5%
COc1cccc(/C=C/C(=O)OCC(=O)Nc2cc(C(F)(F)F)ccc2Cl)c1	35.5µM*	-2.1%	?	3.4%	15.7%
CCc1ccc(NC(=O)CSC2=Nc3ccccc3C3=NC(CCC(=O)NCc4ccccc4OC)C(=O)N23)cc1 (stereo unspecified)	-2.6%	.	.	.	.
COc1ccc(-c2coc3c2c(C)cc2oc(=O)c(CC(=O)O)c(C)c23)cc1	-10.5%	.	.	.	.
COc1ccc(-c2noc(-c3cccs3)n2)cc1OC	.	-6.5%	1.8%	-0.6%	10.1%
CC(=O)c1ccc(NC(=O)CCc2c(C)nn(-c3ccc(N4CCCCC4)nn3)c2C)cc1	-0.5%	.	.	.	.
Cc1ccc(Nc2c(-c3c[nH]c4ccccc34)nc3cc(C)ccn23)cc1	28.2µM*	.	.	.	.
CCOC(=O)c1[nH]c2ccc(OC)cc2c1NC(C)=O	25.1µM*	-0.4%	?	1.0%	-2.0%
COCCNC(=O)c1cc(-c2cccs2)on1	-8.4%	-9.3%	12.7%	-2.9%	12.5%
CCn1cnc2cc(NCc3cccc(OC)c3O)ccc21	31.6µM*	1.1%	-12.0%	-5.6%	0.0%
COC(=O)Cn1ccc(-c2ccc(Cl)cc2)c(C#N)c1=O	-16.6%	0.3%	?	1.2%	3.2%
COC(=O)c1ccccc1NC1OC(=O)c2ccccc21 (stereo unspecified)	31.6µM*	-17.7%	5.5%	1.0%	5.9%
COc1ccccc1C(=O)NC(C)c1ccccc1 (stereo unspecified)	-0.5%	13.8%	-7.7%	-1.1%	-2.1%
O=c1c(-c2nnc(SCc3ccc(Cl)cc3Cl)o2)cccn1Cc1ccccc1	3.16µM*	-25.5%	10.4%	-2.7%	6.0%
CCCCc1c(CCC)c(=N)c2ccccc2n1C	15.8µM*	13.0%	-8.1%	-1.5%	0.4%
SMILES	ClpP mod	Rango release inh	MBNL1 CUG block	Rango complex inh	CBFb-RUNX1 inh
O=C1NC[C@H](CCCCN2CCN(CCC3CCCCC3)C(=O)C2=O)N(CCc2ccccc2)C1=O	0.4%	.	.	.	.
CCOC(=O)N1CCN(C(=O)c2cccn3c(=O)c4sccc4nc23)CC1	25.1µM*	-15.4%	26.3%	-1.2%	12.4%
CCc1cccc(C)c1NC(=O)c1cc(S(=O)(=O)NCc2ccccc2Cl)ccc1F	-2.6%	.	.	.	.
CCOC(=O)c1[nH]c2ccc(OCC)cc2c1NC(=O)CN1CCC2(CC1)OCCO2	25.1µM*	2.8%	19.2%	2.7%	-4.5%
Cc1cc(N2CCCCC2)nc2ccc(NC(=O)CCC(=O)NCCC(C)C)cc12	15.8µM*	-9.5%	-4.4%	-3.4%	-4.5%
N#C/C(=C\c1ccc(F)cc1)C(=O)NCC1CCCO1 (stereo unspecified)	0.5%	.	.	.	.
C#CCn1c(=NC(=O)c2ccc(S(=O)(=O)N3CCc4ccccc4C3)cc2)sc2cc(S(N)(=O)=O)ccc21	28.2µM*	17.9%	?	8.4%	19.2%
Cc1ccc(NC(=O)CC2Sc3ccccc3NC2=O)c(Br)c1 (stereo unspecified)	-2.6%	.	.	.	.
O=C1C=C(NC2CC2)C2(CCCCC2)O1	12.6µM*	-3.3%	11.4%	-5.0%	4.5%
Nc1ccccc1S(=O)(=O)Nc1cccc2cccnc12	.	.	.	.	14.3%
Cc1cc(N2CCOCC2)nc2ccc(NC(=O)CCC(=O)N3CCN(c4ccccc4)CC3)cc12	.	2.0%	-3.8%	0.4%	.
CSc1cccc(NC(=O)c2cc3c(COC(C)=O)cnc(C)c3oc2=O)c1	0.0%	.	.	.	.
CC1=C(C(=O)Nc2ccc(C)cc2C)C(c2sccc2C)n2ncnc2N1 (stereo unspecified)	-2.2%	.	.	.	.
CCOc1ccc(-c2noc(-c3ccncc3)n2)cc1OCC	-12.4%	-10.0%	-5.5%	0.0%	6.3%
CC(=O)N1c2ccc3ccccc3c2C(C)CC12CCCCC2 (stereo unspecified)	-7.6%	-9.3%	8.5%	-2.3%	3.2%
CC(=O)NC(CCS(C)(=O)=O)C(=O)Nc1ccccc1Cl (stereo unspecified)	15.8µM*	11.2%	-11.9%	4.0%	4.6%
CCOc1ccc(-n2nc3ccc(N)cc3n2)cc1	4.5%	5.17µM*	24.3%	?	.
COc1ccc(-c2cc(=O)oc3c4c(ccc23)OCN(Cc2cccc(OC)c2)C4)cc1	31.6µM*	.	.	.	.
CN(Cc1ccccc1)C(=O)c1cc2c(s1)-c1ccc(Cl)cc1SC2	25.1µM*	.	.	.	.
CCOCC	.	.	.	.	6.4%
